The text below walks through data of PubChem BioAssay (EPA / NIEHS).

A word on the AC50: it is the midpoint of the concentration-response curve, whichever way the signal moves.

The structures appear in SMILES notation. The source made the active and inactive calls. How the source made its calls: active means hit-call score of the fitted dose curve at least 0.9, where 1 is the maximum; inactive means score below 0.9.

A short description of experiment [1]: APR_HepG2_CellLoss_72hr: Apredica 72-hour HepG2 Assay for Cell Loss (AID 2282915). To be noted: high-content imaging. An outline of the steps:
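Cell number comes from Hoechst 33342-labelled nuclei, imaged at 20x after 3.7% formaldehyde fixation. Dosing was 0.39–200 uM, ten concentrations in duplicate, 0.5% DMSO final, for 72 h. Bidirectional fit relative to DMSO baseline.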

Experiment [2] can be described thus: APR_HepG2_P-H2AX_72hr: Apredica 72-hour HepG2 Assay for H2AX Phosphorylation (AID 2282916).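 Further: phospho-histone H2A.x immunostain intensity per cell marking DNA damage.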 As to conditions: imaging, actives raise or lower the signal. An outline of the steps:
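Phospho-H2A.x imaging endpoint in HepG2 after 72 hr compound exposure (0.39–200 uM, duplicate wells). Activity derived by bidirectional curve fitting with DMSO as baseline.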

Experiment [3] in a line: APR_HepG2_MitoMembPot_72hr: Apredica 72-hour HepG2 Assay for Mitochondrial Membrane Potential (AID 2282917). As to conditions: imaging, actives raise or lower the signal. An outline of the steps: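 Membrane potential read by MitoTracker Red CMXRos (250 nM, 30 min, pre-fixation) fluorescence imaging of HepG2 after 72 hr exposure. Ten concentrations, 0.39–200 uM, duplicate wells, 0.5% DMSO; fitted in both directions against DMSO baseline.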

Experiment [4] in a line: APR_HepG2_MitoticArrest_72hr: Apredica 72-hour HepG2 Assay for Mitotic Arrest (AID 2282918). As to conditions: high-content imaging, actives raise or lower the signal. An outline of the steps:
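Using high-content imaging of fixed HepG2 cells, phospho-histone H3 signal was measured following a 72 hr incubation with ten-point compound dilutions up to 200 uM. DMSO served as the negative control and baseline for bidirectional curve fitting.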

The nature of experiment [5]: APR_HepG2_MicrotubuleCSK_72hr: Apredica 72-hour HepG2 Assay for Microtubule CSK Stabilty (AID 2282919). To be noted: HepG2 microtubule cytoskeleton, high-content imaging, actives raise or lower the signal. An outline of the steps: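 High-content imaging of alpha-tubulin staining in fixed HepG2 cells after 72 hr treatment with ten concentrations from 0.39 to 200 uM (0.5% DMSO). Fitting was bidirectional against DMSO; taxol served as positive control.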

Experiment [6] in a line: APR_HepG2_P-H2AX_24hr: Apredica 24-hour HepG2 Assay for H2AX Phosphorylation (AID 2282920). As to conditions: high-content imaging, actives raise or lower the signal. An outline of the steps:
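Human HepG2 liver cells, treated 24 hr with test chemicals (0.39–200 uM, final DMSO 0.5% v/v), are fixed and co-stained for phospho-H2A.x and c-Jun with Hoechst. Imaged intensity is fitted in both directions against DMSO controls.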

Experiment [7] is described as follows: APR_HepG2_StressKinase_24hr: Apredica 24-hour HepG2 Assay for Stress Kinase (AID 2282922). As to conditions: HepG2 stress kinase (phospho-c-Jun) imaging, actives raise or lower the signal. An outline of the steps:
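High-content imaging of phospho-c-Jun immunofluorescence in fixed, permeabilized HepG2 cells after 24 h dosing. Ten concentrations, 0.39 to 200 uM, run in duplicate at 0.5% v/v DMSO; gain or loss of signal versus DMSO.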

The nature of experiment [8]: APR_HepG2_p53Act_72hr: Apredica 72-hour HepG2 Assay for p53 Activation (AID 2282923).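 Further: average cellular p53 protein immunofluorescence intensity in HepG2 cells.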 As to conditions: high-content imaging, actives raise or lower the signal. An outline of the steps: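 Fixed-cell p53 staining (sheep primary, Cy5 secondary) measured by fluorescence imaging following 72 hr treatment at 0.39–200 uM in 0.5% DMSO; DMSO served as negative control and baseline.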

A short description of experiment [9]: APR_HepG2_MitoMass_72hr: Apredica 72-hour HepG2 Assay for Mitochondrial Mass (AID 2282924).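 Further: MitoTracker Red CMXRos stain intensity per cell imaged as mitochondrial mass.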 To be noted: high-content imaging, actives raise or lower the signal. An outline of the steps: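 Readout is imaged MitoTracker Red (250 nM, 30 min, pre-fixation) signal, fitted bidirectionally against DMSO baseline. Human HepG2 liver cells received compound 0.39–200 uM in duplicate for 72 hr, final DMSO 0.5%.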

Experiment [10] in a line: APR_HepG2_NuclearSize_72hr: Apredica 72-hour HepG2 Assay for Nuclear Size (AID 2282925). As to conditions: high-content imaging, actives raise or lower the signal. An outline of the steps: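 Nuclear size was read by high-content imaging of Hoechst 33342 stain after formaldehyde fixation. Compounds ran 72 h on HepG2 at 0.39 to 200 uM, with final DMSO 0.5% v/v. Curves fitted both directions relative to DMSO control.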

Experiment [11] can be described thus: ATG_CRE_CIS: Attagene CIS-FACTORIAL HepG2 Assay for human cAMP Responsive Element (CRE) binding protein 3 (AID 2282926). As to conditions: HepG2 CRE cis-reporter, Attagene multiplexed mRNA; actives raise or lower the signal. An outline of the steps: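 Liver-derived HepG2, transfected with a CRE-containing reporter panel, exposed 24 h; transcript levels sized and quantified by capillary electrophoresis of labelled amplicons; signal changes either way referenced to vehicle.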

The target in experiment [12] is CCAAT/enhancer-binding protein beta (Homo sapiens) (UniProt P17676). Kind of experiment: ATG_C_EBP_CIS: Attagene CIS-FACTORIAL HepG2 Assay for human CCAAT/Enhancer Binding Protein (C/EBP) beta (AID 2282927). To be noted: HepG2 Attagene cis-factorial transcription factor reporter; actives raise or lower the signal. An outline of the steps: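 Endogenous C/EBPb-driven reporter transcripts measured in transfected human HepG2 cells at 24 h via RT-PCR and capillary electrophoresis of labelled fragments. Activity fitted in both directions relative to DMSO baseline.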
CCAAT/enhancer-binding protein beta (Homo sapiens), sequence (P17676 whole entry, looked up, the tested form may be a part): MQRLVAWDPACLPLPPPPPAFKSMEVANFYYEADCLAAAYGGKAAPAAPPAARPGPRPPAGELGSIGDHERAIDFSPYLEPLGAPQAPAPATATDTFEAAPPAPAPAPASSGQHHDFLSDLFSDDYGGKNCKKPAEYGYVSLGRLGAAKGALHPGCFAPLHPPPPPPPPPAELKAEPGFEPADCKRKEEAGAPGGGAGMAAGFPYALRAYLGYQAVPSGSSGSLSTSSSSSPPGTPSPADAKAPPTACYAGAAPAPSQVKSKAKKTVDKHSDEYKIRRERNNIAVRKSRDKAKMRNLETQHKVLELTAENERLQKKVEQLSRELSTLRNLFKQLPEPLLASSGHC

Experiment [13] can be described thus: ATG_CMV_CIS: Attagene CIS-FACTORIAL HepG2 Assay for human CMV (Internal Marker) (AID 2282928).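 Further: endpoint acts as a background internal control marker rather than a target.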 As to conditions: HepG2 CMV promoter reporter, transcription factor profiling; actives raise or lower the signal. An outline of the steps:
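Readout: fluorescent reporter cDNA fragments separated by capillary electrophoresis after RT-PCR and HpaI cut. Cells: HepG2 carrying transfected cis-promoter reporter constructs, dosed 24 h. Endpoint serves as background internal-marker control, fit bidirectionally versus DMSO.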

Experiment [14] has as its target Aryl hydrocarbon receptor (Homo sapiens) (UniProt P35869). Briefly: ATG_Ahr_CIS: Attagene CIS-FACTORIAL HepG2 Assay for human Aryl Hydrocarbon Receptor (Ahr) (AID 2282930). As to conditions: HepG2 AhR cis-factorial reporter transcription; actives raise or lower the signal. An outline of the steps: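 Reporter mRNA levels, quantified by RT-PCR and fluorescent capillary electrophoresis, reflect endogenous AhR transcriptional activity in HepG2 cells carrying transfected cis-promoter reporter constructs. Readout at 24 h post-dose; gain or loss fitted against DMSO baseline.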

The nature of experiment [15]: ATG_AP_2_CIS: Attagene CIS-FACTORIAL HepG2 Assay for human Activator Protein 2 (AP-2) (AID 2282932). To be noted: HepG2 AP-2 cis-reporter, Attagene transcription factor profiling; actives raise or lower the signal. An outline of the steps:
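Transiently transfected HepG2 cells are exposed to chemical for 24 h. Reporter transcripts are then measured as fluorescence following RT-PCR and capillary separation, and gain- or loss-of-signal is fitted relative to DMSO.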

Experiment [16] in a line: ATG_BRE_CIS: Attagene CIS-FACTORIAL HepG2 Assay for human Bone Morphogenetic Protein (BMP) Response Element (BRE) (AID 2282933). To be noted: HepG2 BMP response element reporter, Attagene transcription factor profiling; actives raise or lower the signal. An outline of the steps:
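Gain- or loss-of-signal was derived by bidirectional fitting against DMSO controls. The signal came from reporter mRNA, measured by RT-PCR and capillary electrophoresis, in HepG2 cells transiently carrying multiple reporter units and dosed for 24 h.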

The target of experiment [17] is Retinoic acid receptor alpha (Homo sapiens) (UniProt P10276). Kind of experiment: ATG_DR5_RAR_CIS: Attagene CIS-FACTORIAL HepG2 Assay for human Retinoic Acid Receptor Alpha (RARE), DR5 submotif (AID 2282934).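 On AC50: reporter responds to endogenous RAR alpha beta and gamma in HepG2 not RARA alone.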 As to conditions: HepG2 Attagene cis-factorial RARE DR5 reporter, mRNA; actives raise or lower the signal. An outline of the steps:
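Reporter transcripts from a DR5-regulated unit, measured via RT-PCR plus capillary electrophoresis, reflect endogenous RAR activity in transiently transfected human HepG2 liver cells. Exposure lasted 24 h; gain or loss of signal scored against DMSO.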

Experiment [18] in a line: ATG_DR4_LXR_CIS: Attagene CIS-FACTORIAL HepG2 Assay for human Liver X Receptor (LXR), DR4 submotif (AID 2282929). As to conditions: HepG2 Attagene DR4 cis-reporter, mRNA transcription; actives raise or lower the signal. An outline of the steps: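 After transient transfection with multiplexed cis-promoter reporter units, HepG2 cells received test chemicals for 24 h. Reporter mRNA induction, detected by fluorescence after RT-PCR and capillary electrophoresis, was scored relative to DMSO.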

A short description of experiment [19]: ATG_AP_1_CIS: Attagene CIS-FACTORIAL HepG2 Assay for human Activator Protein 1 (AP-1) (AID 2282931). To be noted: HepG2 Attagene cis-factorial AP-1 reporter mRNA; actives raise or lower the signal. An outline of the steps: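 After 24 h incubation with test chemical, RNA from transfected HepG2 cells was reverse-transcribed, amplified, fluorescently labelled and digested before capillary electrophoresis. Reporters were driven by cis-regulatory promoters; activity fitted bidirectionally versus DMSO.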

Retinoic acid receptor alpha (Homo sapiens), sequence (P10276 whole entry, looked up): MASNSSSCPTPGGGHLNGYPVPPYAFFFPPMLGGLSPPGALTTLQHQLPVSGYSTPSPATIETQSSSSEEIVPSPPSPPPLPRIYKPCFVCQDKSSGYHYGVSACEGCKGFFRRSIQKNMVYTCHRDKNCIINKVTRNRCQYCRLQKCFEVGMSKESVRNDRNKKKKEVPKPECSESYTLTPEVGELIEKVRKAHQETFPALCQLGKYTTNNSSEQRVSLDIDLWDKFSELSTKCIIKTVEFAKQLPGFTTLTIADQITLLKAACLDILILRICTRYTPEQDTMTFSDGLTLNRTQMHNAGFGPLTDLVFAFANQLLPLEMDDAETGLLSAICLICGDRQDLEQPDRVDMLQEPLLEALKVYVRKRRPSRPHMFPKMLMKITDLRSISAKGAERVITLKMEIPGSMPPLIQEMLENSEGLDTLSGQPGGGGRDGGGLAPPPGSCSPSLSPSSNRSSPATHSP
Aryl hydrocarbon receptor (Homo sapiens), sequence (P35869 whole entry, looked up): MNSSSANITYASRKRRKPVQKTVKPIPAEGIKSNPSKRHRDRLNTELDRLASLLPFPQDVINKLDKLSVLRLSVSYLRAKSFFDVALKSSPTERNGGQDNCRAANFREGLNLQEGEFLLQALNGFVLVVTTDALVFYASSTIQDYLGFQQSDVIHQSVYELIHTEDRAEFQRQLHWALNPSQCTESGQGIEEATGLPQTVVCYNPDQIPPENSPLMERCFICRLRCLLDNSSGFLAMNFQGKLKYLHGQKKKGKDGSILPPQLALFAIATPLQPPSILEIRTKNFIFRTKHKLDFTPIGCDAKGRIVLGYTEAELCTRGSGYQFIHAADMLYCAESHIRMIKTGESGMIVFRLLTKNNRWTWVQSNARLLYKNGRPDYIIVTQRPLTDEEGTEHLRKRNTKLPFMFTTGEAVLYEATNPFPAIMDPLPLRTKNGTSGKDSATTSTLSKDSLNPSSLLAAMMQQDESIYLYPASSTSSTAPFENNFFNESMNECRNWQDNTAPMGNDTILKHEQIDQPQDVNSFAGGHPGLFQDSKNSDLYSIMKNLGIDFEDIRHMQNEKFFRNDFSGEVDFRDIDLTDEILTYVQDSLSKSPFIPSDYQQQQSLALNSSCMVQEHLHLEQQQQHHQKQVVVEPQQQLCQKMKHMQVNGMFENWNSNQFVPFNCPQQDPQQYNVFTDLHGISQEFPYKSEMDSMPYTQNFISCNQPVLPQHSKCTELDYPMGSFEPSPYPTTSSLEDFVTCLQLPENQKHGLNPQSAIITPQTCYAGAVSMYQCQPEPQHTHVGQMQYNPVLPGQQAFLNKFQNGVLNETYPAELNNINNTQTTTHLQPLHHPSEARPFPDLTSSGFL

Turning to `CCOP(=S)(OCC)Oc1nc(Cl)n(C(C)C)n1`, the result in experiment [1], in experiment [2], in experiment [3], in [4], in experiment [5] and in experiment [6] was inactive. In addition, the compound was classed as inactive in experiment [7], in [8], in experiment [9], in experiment [10], in experiment [11] and in [12]. In addition, the compound was classed as inactive in [13], in [14], in experiment [15], in [16] and in experiment [17].

As to `Cc1ccc(N=CN(C)C=Nc2ccc(C)cc2C)c(C)c1`, the outcome in [1], in experiment [2], in [3], in experiment [7], in experiment [8] and in experiment [9] was inactive. For the same compound, the result in [10], in experiment [11], in [12], in experiment [13], in experiment [14] and in experiment [15] was inactive. Further, the call in [16] and in experiment [17] was inactive. In addition, the AC50 in [4] is 82.4 µM (active); in experiment [5], 163 µM (active); in experiment [6] it was 154 µM (active).

For the compound `O=c1n(Cl)c(=O)n(Cl)c(=O)n1Cl`, the compound was called inactive in [1], in experiment [2], in [3], in [4], in experiment [5] and in experiment [6]. The compound was called inactive in [7], in experiment [8], in experiment [9], in experiment [10], in experiment [11] and in experiment [12]. Further, the call in experiment [13], in [18], in experiment [15], in [16] and in experiment [17] was inactive. Further, the AC50 in [14] was 19.6 µM (active).

Regarding `CC(C)Oc1cccc(NC(=O)c2ccccc2C(F)(F)F)c1`, the AC50 in experiment [1] was 131 µM (active); in [5], 100 µM (active); in experiment [11] it was 13.6 µM (active); in experiment [12], 5.21 µM (active); in experiment [13], 41.8 µM (active); in [14], 22.2 µM (active). Moreover, the AC50 in experiment [16] is 9.92 µM (active); in experiment [17] it was 9.42 µM (active). The outcome in experiment [2], in [3], in experiment [4], in experiment [6], in [7] and in [8] was inactive. For the same compound, the call in experiment [9], in experiment [10], in experiment [19] and in experiment [15] was inactive.

For `COCC(=O)N(c1c(C)cccc1C)C(C)C(=O)OC` (configuration not stated), the call in [1], in [2], in experiment [3], in experiment [4], in [5] and in [6] was inactive. Further, the call in [7], in [8], in experiment [9], in experiment [10], in experiment [11] and in [12] was inactive. The result in experiment [13], in experiment [15] and in [17] was inactive. Also, the AC50 in [14] was 81.7 µM (active); in experiment [16], 50 µM (active).

On to `COCc1cnc(C2=NC(C)(C(C)C)C(=O)N2)c(C(=O)O)c1` (configuration not stated), for which the compound was called inactive in experiment [1], in experiment [2], in [3], in [4], in experiment [5] and in experiment [6]. The compound was classed as inactive in experiment [7], in experiment [9], in experiment [10], in experiment [11], in experiment [12] and in [13]. For the same compound, the compound was called inactive in [18], in experiment [14], in [15], in experiment [16] and in [17].

Turning to `CCOP(=O)(OCC)Oc1nc(Cl)c(Cl)cc1Cl`, the compound was called inactive in experiment [1], in experiment [2], in [3], in experiment [4], in [5] and in experiment [6]. Moreover, the compound was called inactive in experiment [7], in experiment [8], in experiment [9], in experiment [10], in experiment [11] and in experiment [12]. Further, the call in experiment [18], in experiment [14], in [15], in experiment [16] and in [17] was inactive. For the same compound, the AC50 in [13] is 19.6 µM (active).
